According to PubChem BioAssay (Tox21):
Inconclusive results are not listed. A call without a number means that no potency is given here. A number with no mark means an inactive call. Active and inactive are the calls of the source. Unless noted, calls come from the whole dose curve; as a rule, active = well fitted curve in the direction sought with a large enough effect in the repeat runs; inconclusive = weak or mixed curves; inactive = no such curve, though single readings can be large; an effect the other way counts as inactive or inconclusive.

Experiments:
[1] = qHTS assay to identify small molecule agonists of the RXR signaling pathway - cell viability counter screen (AID 1159529); note: nearly all actives have a fitted effect of over 50% in size; note: potency is the fitted concentration of half-maximal effect
Method in brief: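 Steps: seed RXR-alpha-UAS-bla HEK 293T cells in assay medium containing 2% charcoal-stripped FBS; incubate 5 hr; add compounds in DMSO; incubate 16 hr at 37 C; after the bla read, add CellTiter-Glo and read luminescence at 30 min.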

[2] = qHTS assay to identify small molecule antagonists of the retinoid acid receptor (RAR) signaling pathway - cell viability counter screen (AID 1159551); note: nearly all actives have a fitted effect of over 35% in size; note: potency is the fitted concentration of half-maximal effect
Method in brief: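 ATP-based viability, C3RL4 cells, 6 h at 37 C with 1 uM final retinol co-added after compound; luminescence read 30 min post CellTiter-Glo, RT.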

[3] = qHTS assay to identify small molecule antagonists of the retinoic acid receptor (RAR) signaling pathway (AID 1159552; note: nearly all actives have a fitted effect of over 50% in size; note: potency is the fitted concentration of half-maximal effect)
Method in brief: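 Retinol at 1 uM final stimulated RARE-luciferase expression in C3RL4 cells exposed to test compounds for 6 hr at 37 C. Reduced luminescence, read 30 min after detection reagent, indicated pathway antagonism.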

[4] = qHTS assay to identify small molecule agonists of the retinoic acid receptor (RAR) signaling pathway (AID 1159553); settings: C3RL4 RARE luciferase reporter, agonist, 6 h; activation: at 73.3 µM (top of the series); note: potency is the fitted concentration of half-maximal effect
Method in brief: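 Quantitative high-throughput format: the Tox21 10K library was tested on C3RL4 RARE-luciferase cells for 6 hr at 37 C and 5% CO2, with luminescence measured after a 30 min room-temperature reagent step.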

[5] = biological target: Retinoic acid receptor RXR-alpha (Homo sapiens) (UniProt P19793); experiment: qHTS assay to identify small molecule agonists of the RXR signaling pathway (AID 1159527; calls by dose curve; note: nearly all actives have a fitted effect of over 35% in size)
Chain of Retinoic acid receptor RXR-alpha (Homo sapiens) (P19793 whole entry, looked up): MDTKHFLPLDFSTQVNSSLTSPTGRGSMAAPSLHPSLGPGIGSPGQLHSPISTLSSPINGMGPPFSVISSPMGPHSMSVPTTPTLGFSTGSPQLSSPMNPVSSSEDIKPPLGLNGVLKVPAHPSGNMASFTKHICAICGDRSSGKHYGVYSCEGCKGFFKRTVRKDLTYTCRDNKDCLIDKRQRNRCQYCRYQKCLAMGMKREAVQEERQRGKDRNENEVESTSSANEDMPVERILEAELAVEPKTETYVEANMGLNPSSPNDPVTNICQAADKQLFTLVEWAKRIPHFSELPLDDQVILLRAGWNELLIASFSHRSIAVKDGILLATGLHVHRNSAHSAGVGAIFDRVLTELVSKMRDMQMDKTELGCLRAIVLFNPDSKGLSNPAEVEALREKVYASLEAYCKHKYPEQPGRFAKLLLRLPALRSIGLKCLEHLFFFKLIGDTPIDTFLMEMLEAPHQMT
Method in brief: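 Cells plated at 2,000/well, rested 5 hr at 37 C, pin-dosed with DMSO compound solutions, incubated 16 hr, then loaded with B/G FRET substrate for 2 hr at RT before dual-emission fluorescence reading.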

[6] = qHTS assay to identify small molecule antagonists of the estrogen related receptor (ERR) signaling pathway - cell viability counter screen (AID 1224818);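 note: viability measured after 17.5 h of compound exposure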
Method in brief: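 Quantitative high-throughput viability counter screen in ERR cells. Compounds (DMSO) incubated 17.5 h at 37 C; read-out was CellTiter-Fluor fluorescence.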

[7] = qHTS assay to identify small molecule antagonists of the estrogen related receptor (ERR) signaling pathway (AID 1224819;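 note: luminescence from an ERR-driven luciferase reporter measured with One-Glo reagent; nearly all actives have a fitted effect of over 50% in size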)
Method in brief: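 ERR reporter cell line (NTP) plated at 2,000 cells/well, settled 6 h at 37C/5% CO2, then exposed to LOPAC compounds for 18 h at 37C. One-Glo luciferase luminescence read after 30 min at room temperature.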

[8] = qHTS assay to identify small molecule agonists of the estrogen related receptor (ERR) signaling pathway (AID 1224820)
Method in brief: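 Following a 6 h settling period, 2,000 ERR cells per well receive DMSO-dissolved compounds by pin tool and incubate 18 h at 37 C; agonist activity is scored from One-Glo luminescence read 30 min post-addition.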

[9] = test system: estrogen-related receptor alpha (ERRalpha) with PGC-1alpha coactivator, human; experiment: qHTS assay to identify small molecule antagonists of the estrogen related receptor signaling pathway with the pleiotropic PPARgamma coactivator (PGC) (AID 1224821; calls by dose curve;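 note: lower luminescence signal means antagonism of PGC/ERR signalling; nearly all actives have a fitted effect of over 50% in size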)
Method in brief: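 Screening used NTP's PGC/ERR cells, dosed via pin tool with compound in DMSO alongside positive and negative controls. After 18 h at 37 C, One-Glo reagent sat 30 min at room temperature before luminescence detection.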

[10] = qHTS assay to identify small molecule antagonists of the estrogen related receptor signaling pathway with the pleiotropic PPARgamma coactivator (PGC) cell viability counter screen (AID 1224822)
Method in brief: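 Cytotoxicity in the PGC/ERR cell line is assessed with CellTiter-Fluor, read as fluorescence intensity 30 min after reagent addition, following 17.5 h compound treatment at 37 C.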

O=C(/C=C/c1ccccc1)OCCc1ccccc1
Potency [1]: inactive | Potency [2]: inactive | Potency [3]: inactive | Potency [4]: 2.73 µM (active)

C[C@]1(Cn2ccnn2)[C@H](C(=O)O)N2C(=O)C[C@H]2S1(=O)=O
Potency [1]: inactive | Potency [2]: inactive

C(=C\c1ccccc1)/c1ccccc1
Potency [5]: inactive | Potency [4]: 8.56 µM (active)

CC[C@]1(O)C[C@H]2CN(CCc3c([nH]c4ccccc34)[C@@](C(=O)OC)(c3cc4c(cc3OC)N(C=O)[C@H]3[C@@](O)(C(=O)OC)[C@H](OC(C)=O)[C@]5(CC)C=CCN6CC[C@]43[C@@H]65)C2)C1
Potency [1]: inactive | Potency [2]: inactive

CC(=O)OCCN(CCOC(C)=O)c1ccc(N=Nc2ccc([N+](=O)[O-])cc2C#N)cc1
Potency [1]: inactive | Potency [2]: 48.6 µM (active)

Cc1cscn1
Potency [1]: inactive | Potency [2]: inactive

CC1=C(Br)C(=O)C(Br)=C/C1=C(/c1ccccc1S(=O)(=O)O)c1cc(Br)c(O)c(Br)c1C
Potency [1]: inactive | Potency [2]: 16.5 µM (active) | Potency [3]: 20.8 µM (active) | Potency [4]: inactive

COc1ccccc1Oc1c(NS(=O)(=O)c2ccc(C(C)(C)C)cc2)nc(-c2ncccn2)nc1OCCO
Potency [1]: inactive | Potency [2]: inactive | Potency [3]: inactive | Potency [4]: inactive

COc1ccc(OC(=O)N(CC(=O)O)Cc2ccc(OCCc3nc(-c4ccccc4)oc3C)cc2)cc1
Potency [1]: inactive | Potency [2]: inactive

CCOC(=O)[C@H](CCc1ccccc1)N[C@@H](C)C(=O)N(CC(=O)O)C1Cc2ccccc2C1
Potency [1]: 5.35 µM (active) | Potency [2]: inactive

c1cc(N(CC2CO2)CC2CO2)ccc1Cc1ccc(N(CC2CO2)CC2CO2)cc1 (stereo unspecified)
Potency [1]: inactive | Potency [2]: inactive | Potency [3]: inactive | Potency [4]: 30.6 µM (active)

O=C(OCC(O)CO)c1ccccc1Nc1ccnc2cc(Cl)ccc12 (stereo unspecified)
Potency [1]: inactive | Potency [2]: inactive

COc1ccccc1N1CCN(CCCCNC(=O)c2ccc(-c3ccc(C(C)=O)cc3)cc2)CC1
Potency [1]: inactive | Potency [2]: inactive | Potency [3]: inactive | Potency [4]: inactive

O=C1C(=O)c2ccccc2C(O)=C1C1CCC(c2ccc(Cl)cc2)CC1 (stereo unspecified)
Potency [1]: inactive | Potency [2]: inactive

COc1cc(Nc2c(C#N)cnc3cc(OCCCN4CCN(C)CC4)c(OC)cc23)c(Cl)cc1Cl
Potency [1]: 8.49 µM (active) | Potency [2]: inactive

C=Cc1ccc(S(=O)(=O)O)cc1
Potency [1]: inactive | Potency [2]: inactive | Potency [3]: inactive | Potency [4]: inactive

CC(CCC(=O)O)C(=O)O (stereo unspecified)
Potency [5]: inactive | Potency [4]: inactive

C=CC(=O)OCC1CC2CC1C1CCC(COC(=O)C=C)C21 (stereo unspecified)
Potency [1]: 43.6 µM (active)

CC1CC(C)C(=O)C1=O (stereo unspecified)
Potency [1]: inactive | Potency [2]: inactive

CN1CCCN=C1COC(=O)C(O)(c1ccccc1)C1CCCCC1 (stereo unspecified)
Potency [1]: inactive | Potency [2]: inactive | Potency [3]: inactive | Potency [4]: inactive

Cc1ccco1
Potency [1]: inactive | Potency [2]: inactive

COC(=O)[C@H]1[C@H]2C[C@@H]3c4[nH]c5cc(OC)ccc5c4CCN3C[C@H]2C[C@@H](OC(=O)/C=C/c2ccc(O)c(OC)c2)[C@@H]1OC
Potency [1]: inactive | Potency [2]: inactive

C=C(C)C(=O)OCCOCCOC(=O)C(=C)C
Potency [1]: inactive

c1ccc2sc(SN(C3CCCCC3)C3CCCCC3)nc2c1
Potency [1]: inactive | Potency [2]: inactive

Oc1ccc(Cl)c2cccnc12
Potency [2]: inactive

C=C/C(C)=C/C/C=C(\C)CCC=C(C)C
Potency [2]: inactive

Brc1cc2ccccc2c2ccccc12
Potency [3]: inactive | Potency [4]: inactive

O=C(O)c1cccc(-c2noc(-c3ccccc3F)n2)c1
Potency [2]: inactive | Potency [3]: 0.422 µM (active) | Potency [4]: 0.003 µM (active)

Brc1cc(Br)c(Oc2cc(Br)c(Br)cc2Br)cc1Br
Potency [2]: inactive

CCC(C)COC(C)=O (stereo unspecified)
Potency [3]: inactive | Potency [4]: inactive

CN(C)CCC=C1c2ccccc2C=Cc2ccccc21
Potency [4]: inactive | outcome [6]: inactive | outcome [7]: inactive | outcome [8]: inactive | outcome [9]: inactive

O=C1Cc2ccccc2N1c1c(Cl)cccc1Cl
Potency [2]: inactive | Potency [4]: inactive

Cc1cccc(N(C)C(=S)Oc2ccc3c(c2)CCC3)c1
Potency [3]: inactive | Potency [4]: inactive

C/C=C(/C(=C/C)c1ccc(O)cc1)c1ccc(O)cc1
Potency [2]: inactive | Potency [4]: inactive

C[C@@H](O[C@H]1OCCN(Cc2n[nH]c(=O)[nH]2)[C@H]1c1ccc(F)cc1)c1cc(C(F)(F)F)cc(C(F)(F)F)c1
Potency [3]: 26.6 µM (active)

CC(C)(O)c1ccc(CNC(=O)c2cccnc2Oc2ccc3nonc3c2)cc1
Potency [2]: inactive | Potency [4]: inactive

CCC(C)COC(=O)CC(C)C (stereo unspecified)
Potency [2]: inactive | Potency [4]: inactive

Cc1cc(=O)c2c(O)c3c(O)cc(=O)c4c3c3c(cc(O)c1c23)C(C)(C)C=4O
activity, negative = inhibition [3]: -5.37% [at 19 µM]

C/C=C\C/C=C/CCCCCCCCOC(C)=O
Potency [2]: inactive | Potency [4]: inactive

O=c1[nH]ncc2ccccc12
Potency [2]: inactive | Potency [3]: inactive | Potency [4]: inactive

C[C@@H]1CN(CCCn2c3ccccc3c3ccccc32)C[C@H](C)N1
Potency [3]: 33.5 µM (active)

CC(C)(C)CC(=O)OCC(=O)[C@@]1(O)CC[C@H]2[C@@H]3CCC4=CC(=O)C=C[C@]4(C)[C@H]3[C@@H](O)C[C@@]21C
Potency [2]: inactive | Potency [3]: 33.5 µM (active) | Potency [4]: inactive

O=Cc1c2ccccc2c(Cl)c2ccccc12
Potency [4]: inactive

Oc1c(I)cc(I)c2cccnc12
Potency [2]: inactive | Potency [3]: inactive

C[C@@H](CN(C)C)CN1c2ccccc2Sc2ccccc21
Potency [2]: inactive

Nc1nnc(-c2ccc([N+](=O)[O-])o2)o1
Potency [3]: inactive | Potency [4]: inactive

N#CCCN(CCO)CCO
Potency [2]: inactive

CC1(CN2CCC(n3c(=O)[nH]c4ccccc43)CC2)OCc2ccccc2-n2cccc21 (stereo unspecified)
Potency [2]: inactive | Potency [3]: 29.8 µM (active) | Potency [4]: inactive

CC/C=C1/OC(=O)c2ccccc21
Potency [2]: inactive | Potency [3]: inactive

Clc1ccc(Nc2nnc(Cc3ccncc3)c3ccccc23)cc1
Potency [3]: inactive | Potency [4]: inactive

Nc1ccc(N=Nc2ccccc2)c(N)c1
Potency [3]: inactive | Potency [4]: 0.238 µM (active)

C[C@@H]1CC(=O)NN=C1c1ccc(NN=C(C#N)C#N)cc1
Potency [2]: inactive | Potency [3]: inactive

COc1ccccc1N1CCN(CC(O)COc2cccc3ccccc23)CC1 (stereo unspecified)
Potency [2]: inactive | Potency [3]: 26.6 µM (active) | Potency [4]: inactive | outcome [6]: inactive | outcome [10]: inactive

C=C(C)[C@@H]1CCC2=CCC[C@@H](C)[C@]2(C)C1
Potency [2]: inactive | Potency [3]: inactive | Potency [4]: inactive

CC(C)=CCC1C(=O)N(c2ccccc2)N(c2ccccc2)C1=O
Potency [2]: inactive | Potency [3]: inactive | Potency [4]: inactive

CC(=O)N/N=C/c1ccc([N+](=O)[O-])o1
Potency [3]: 29.8 µM (active)

CN(C(=O)CN(CCO)CC(=O)N(C)C(C)(C)Cc1ccccc1)C(C)(C)Cc1ccccc1
Potency [3]: 29.8 µM (active) | Potency [4]: inactive

O=C(CCCN1CC=C(n2c(=O)[nH]c3ccccc32)CC1)c1ccc(F)cc1
Potency [2]: inactive | Potency [4]: inactive

c1ccc(C[n+]2cccc3ccccc32)cc1
Potency [2]: inactive | Potency [3]: inactive | Potency [4]: inactive

CCCCCCCCCI
Potency [2]: inactive | Potency [3]: inactive | Potency [4]: inactive

CS(=O)(=O)c1ccc(-c2cn3ccccc3n2)cc1
Potency [2]: 11.9 µM (active) | Potency [3]: inactive | Potency [4]: 1.68 µM (active)

CCCC(C(=O)OCCN(CC)CC)(c1ccccc1)c1ccccc1
outcome [8]: inactive | outcome [9]: inactive

Oc1cccc(O)c1O
activation [4]: 3.27% (active)

Nc1nc2ccc([N+](=O)[O-])cc2s1
Potency [3]: inactive | Potency [4]: inactive | outcome [6]: inactive | outcome [10]: inactive
